# Measurements as given in the supplement of paper PMC3545927.
# Some of the results follow. The true hit rate is not given.
# B1: CS7 (peptide)
# chain: CAAVEVDGAGAGNASASA
# B2: FS-502 (peptide)
# chain: CASLKRQKRQAGNASASA
# B3: FS-2473 (peptide)
# chain: CASLKRDVSLAGNASASA
# B4: HC2341 (peptide)
# chain: CAENPCHRPSAGNASASA
# B5: FS-1277 (peptide)
# chain: CASDGRGKRHAGNASASA
# B6: HC690 (peptide)
# chain: CAVQIVSTAAAGNASASA
# B7: HC1554 (peptide)
# chain: CASSNVSVAHAGNASASA
# B8: HC973 (peptide)
# chain: CALYRLGAVQAGNASASA
# B9: FS-261 (peptide)
# chain: CAKQGVSKRHAGNASASA
# B10: FS-468 (peptide)
# chain: CANLLRVFRQAGNASASA
# B11: HC852 (peptide)
# chain: CAEVIKGGRHAGNASASA
# B12: FS-1361 (peptide)
# chain: CALLRRPFRQAGNASASA
# B13: FS-51 (peptide)
# chain: CALLRRGKRHAGNASASA
# B14: HC329 (peptide)
# chain: CALLRIPQAIAGNASASA
# B15: HC2300 (peptide)
# chain: CADCEVVTSTAGNASASA
# B16: HC2002 (peptide)
# chain: CAQVCCSMSYAGNASASA
# B17: HC1752 (peptide)
# chain: CAMEECSQELAGNASASA
# B18: HC749 (peptide)
# chain: CAVGIFRAAVAGNASASA
# B19: HC525 (peptide)
# chain: CAARVCSCLWAGNASASA
# B20: HC2454 (peptide)
# chain: CAEKEVPCHRAGNASASA
# B21: HC1276 (peptide)
# chain: CALLWRQEMGAGNASASA
# B22: FS-964 (peptide)
# chain: CATLRRYKRHAGNASASA
# B23: HC401 (peptide)
# chain: CADQRPYCWHAGNASASA
# B24: FS-75 (peptide)
# chain: CAPTGREKRPAGNASASA
# B25: FS-1630 (peptide)
# chain: CAHEGREKRHAGNASASA
# B26: FS-1642 (peptide)
# chain: CALLRRQIRTAGNASASA
# B27: HC797 (peptide)
# chain: CAGIDPNIRTAGNASASA
# B28: HC2338 (peptide)
# chain: CAETPCHRPSAGNASASA
# B29: HC665 (peptide)
# chain: CAEILLGPADAGNASASA
# B30: HC1798 (peptide)
# chain: CATEMEECSQAGNASASA
# B31: HC2262 (peptide)
# chain: CAEVVTSTWQAGNASASA
# B32: FS-1086 (peptide)
# chain: CASRCRFLRSAGNASASA
# B33: FS-1557 (peptide)
# chain: CAQRRRQRRPAGNASASA
# B34: FS-1254 (peptide)
# chain: CAQRRRQLRSAGNASASA
# B35: FS-469 (peptide)
# chain: CANRCRMLRSAGNASASA
# B36: FS-1645 (peptide)
# chain: CAMKNRFLRSAGNASASA
# B37: HC2450 (peptide)
# chain: CAEVEVPCHRAGNASASA
# B38: HC2320 (peptide)
# chain: CACVPCHRPSAGNASASA
# B39: HC1502 (peptide)
# chain: CAGGPLTNSRAGNASASA
# B40: HC2141 (peptide)
# chain: CAENVVCCSMAGNASASA
# B41: FS-1887 (peptide)
# chain: CARCRRQFQEAGNASASA
# B42: FS-1452 (peptide)
# chain: CAEPSRLVREAGNASASA
# B43: FS-3185 (peptide)
# chain: CARCRRLVREAGNASASA
# B44: HC1009 (peptide)
# chain: CADREVLYREAGNASASA
# Target: furin, P09958
# Sequence (P09958 whole entry): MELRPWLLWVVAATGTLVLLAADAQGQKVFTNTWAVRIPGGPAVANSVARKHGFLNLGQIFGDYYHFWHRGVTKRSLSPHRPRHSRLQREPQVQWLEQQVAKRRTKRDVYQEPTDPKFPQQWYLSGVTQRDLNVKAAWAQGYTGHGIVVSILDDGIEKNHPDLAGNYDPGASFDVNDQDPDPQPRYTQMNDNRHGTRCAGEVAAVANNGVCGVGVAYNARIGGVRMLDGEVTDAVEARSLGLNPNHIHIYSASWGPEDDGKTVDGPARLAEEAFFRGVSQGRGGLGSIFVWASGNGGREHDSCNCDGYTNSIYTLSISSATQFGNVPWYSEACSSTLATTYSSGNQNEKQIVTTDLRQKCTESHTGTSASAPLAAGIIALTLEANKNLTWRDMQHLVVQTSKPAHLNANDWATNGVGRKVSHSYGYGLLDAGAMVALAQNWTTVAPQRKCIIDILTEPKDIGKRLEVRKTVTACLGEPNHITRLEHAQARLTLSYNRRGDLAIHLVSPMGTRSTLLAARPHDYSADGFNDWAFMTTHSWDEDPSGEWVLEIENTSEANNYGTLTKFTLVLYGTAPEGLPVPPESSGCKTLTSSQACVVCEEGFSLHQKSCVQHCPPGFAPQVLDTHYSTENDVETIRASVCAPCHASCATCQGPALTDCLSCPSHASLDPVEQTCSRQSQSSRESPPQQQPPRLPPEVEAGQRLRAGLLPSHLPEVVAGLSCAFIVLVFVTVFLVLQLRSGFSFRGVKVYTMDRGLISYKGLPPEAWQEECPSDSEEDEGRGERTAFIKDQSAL
# Assay: furin cleavage Z-score vs untreated control; higher = more cleavage, active = 3.5 or more, inactive = 1 or less, 8 variable residues between constant flanks
# Experimental: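 Multiplexed peptide-cDNA fusion cleavage assay. 8-mer variable peptides flanked by constant Cys-Ala (N-term) and Ala-Gly-Asn-Ala-Ser-Ala-Ser-Ala (C-term) and conjugated to a cDNA oligonucleotide were bead-immobilised via the N-terminus. They were treated with purified furin at a 1:10 enzyme:substrate ratio in 50 mM HEPES pH 7.5, 1 mM CaCl2, 100 mM NaCl for 7.5, 15 or 30 min. Released cDNA was counted by next-generation sequencing, and log counts versus no-furin controls were lowess-adjusted and converted to robust Z-scores.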
Sequence,furin cleavage Z-score (7.5 min),furin cleavage Z-score (15 min),furin cleavage Z-score (30 min)
B1,0.521 (inactive),0.0281 (inactive),-2.24 (inactive)
B2,11.6 (active),12.1 (active),8.85 (active)
B3,-0.763 (inactive),0.0335 (inactive),1.41
B4,-0.397 (inactive),1.48,0.0102 (inactive)
B5,6.1 (active),6.45 (active),6.27 (active)
B6,0.498 (inactive),-1.18 (inactive),-0.374 (inactive)
B7,-2.36 (inactive),-0.374 (inactive),-0.657 (inactive)
B8,0.321 (inactive),-0.642 (inactive),0.286 (inactive)
B9,2.25,2.44,3.51 (active)
B10,0.426 (inactive),-0.885 (inactive),0.089 (inactive)
B11,-2.02 (inactive),-1.42 (inactive),-1.4 (inactive)
B12,2.8,1.06,3.65 (active)
B13,11 (active),10.8 (active),8.35 (active)
B14,-0.657 (inactive),-1.81 (inactive),-0.194 (inactive)
B15,0.556 (inactive),0.654 (inactive),-0.729 (inactive)
B16,-0.191 (inactive),-0.875 (inactive),0.558 (inactive)
B17,0.357 (inactive),-0.13 (inactive),-0.468 (inactive)
B18,-0.179 (inactive),-0.141 (inactive),0.209 (inactive)
B19,-1.84 (inactive),-1.52 (inactive),1.13
B20,0.758 (inactive),-0.375 (inactive),1.43
B21,1.14,0.0716 (inactive),0.841 (inactive)
B22,11.2 (active),10.9 (active),8.76 (active)

Sequence,furin cleavage Z-score (7.5 min),furin cleavage Z-score (15 min),furin cleavage Z-score (30 min)
B23,0.793 (inactive),-0.215 (inactive),1.33
B24,0.811 (inactive),0.063 (inactive),0.807 (inactive)
B25,7.09 (active),9.28 (active),8.39 (active)
B26,6.82 (active),8.8 (active),8.78 (active)
B27,-1.41 (inactive),-0.301 (inactive),-1.74 (inactive)
B28,-0.427 (inactive),-0.0389 (inactive),1
B29,0.796 (inactive),-1.29 (inactive),0.764 (inactive)
B30,1.39,-0.469 (inactive),-0.647 (inactive)
B31,0.0156 (inactive),-1.35 (inactive),-0.305 (inactive)
B32,4.82 (active),4.36 (active),4.8 (active)
B33,0.0891 (inactive),-1.68 (inactive),0.0903 (inactive)
B34,9.6 (active),10.8 (active),7.49 (active)
B35,2.76,3.91 (active),2.25
B36,7.49 (active),7.31 (active),7.79 (active)
B37,1.03,0.836 (inactive),1.62
B38,-1.73 (inactive),2.15,-0.71 (inactive)
B39,-0.097 (inactive),1.45,0.841 (inactive)
B40,-0.000681 (inactive),-0.718 (inactive),1.03
B41,0.189 (inactive),1.16,1.9
B42,3.98 (active),5.86 (active),4.45 (active)
B43,8.42 (active),9.96 (active),8.44 (active)
B44,1.17,0.738 (inactive),0.787 (inactive)
